# Compound activity from PubChem.
# FLuc inh = qHTS Assay for Inhibitors of Firefly Luciferase; Luciferin 4-monooxygenase (Photinus pyralis), P08659; purified firefly luciferase, luminescence, 8 min; Potency, µM (doses to about 57.1 µM), for the others: at the top dose activity change, negative = inhibition, most hits filed as inhibitors; 72,000 compounds, 2.2% hits; AID 411, 2009; active = well fitted inhibition curve with a large enough effect; inconclusive = small, poorly fitted or top-dose-only effect; note: % is set by controls: 0 for no effect and ±100 for the full control effect; nearly all actives have a fitted effect of over 40% in size
# Target sequence (P08659 whole entry, looked up): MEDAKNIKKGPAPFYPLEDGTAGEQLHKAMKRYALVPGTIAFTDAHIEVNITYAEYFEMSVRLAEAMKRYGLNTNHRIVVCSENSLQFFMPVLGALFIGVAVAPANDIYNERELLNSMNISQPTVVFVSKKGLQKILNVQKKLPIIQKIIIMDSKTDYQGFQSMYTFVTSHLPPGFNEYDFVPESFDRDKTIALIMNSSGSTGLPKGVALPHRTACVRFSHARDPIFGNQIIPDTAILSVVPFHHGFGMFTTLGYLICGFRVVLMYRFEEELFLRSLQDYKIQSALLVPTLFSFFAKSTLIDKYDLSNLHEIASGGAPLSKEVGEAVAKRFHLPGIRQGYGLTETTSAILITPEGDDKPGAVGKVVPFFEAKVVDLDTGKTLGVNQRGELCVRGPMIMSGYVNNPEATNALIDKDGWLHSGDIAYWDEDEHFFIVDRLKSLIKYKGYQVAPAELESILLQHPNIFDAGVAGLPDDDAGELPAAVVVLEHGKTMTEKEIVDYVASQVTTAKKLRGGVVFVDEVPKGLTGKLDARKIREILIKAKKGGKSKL
#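 Compounds were tested as concentration series (qHTS) against purified P. pyralis luciferase with luciferin and 10 uM ATP in 50 mM imidazole pH 7.2, 50 mM KCl, 7 mM MgCl2, 0.01% Tween 20, 0.05% BSA. Luminescence was read after 8 min at ambient temperature.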
# GBA mod = Glucocerebrosidase | Lysosomal acid glucosylceramidase (Homo sapiens), P04062 | purified enzyme, resorufin glucoside fluorescence (screen aimed at inhibitors), 20 min | Potency, µM | 48,000 compounds, 1.1% hits | AID 360, 2006; in the data active = potency below about 15 µM; inconclusive = mostly about 16 µM to 33 µM;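 note: the screen sought inhibitors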
#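 Compounds titrated against 0.2 nM normal enzyme, 30 uM resorufin beta-D-glucopyranoside substrate, citrate/phosphate buffer with taurocholate and tween-20, pH 5.9. Reaction ran 20 min at room temperature; fluorescence (Ex 548/Em 600) gave AC50.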
# Bst PK mod = Pyruvate Kinase; purified pyruvate kinase, luminescence ATP production; ribose 5-phosphate activator present at AC10; Potency, µM; 51,000 compounds, 1.2% hits; in the data active = potency below about 11 µM; inconclusive = mostly about 12 µM to 25 µM;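 the screen sought inhibitors and activators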;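 note: scaled between full activation by ribose 5 phosphate and full inhibition by luteolin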
# * = called active by the depositor; i = inactive; ? = inconclusive; nt = no result given; [ ] = dose if it differs, or a comment. Only some compounds are listed: those with a hit (about 3.2% of all), similar ones and a draw of the others. Potency is the fitted concentration of half-maximal effect.
SMILES,FLuc inh,GBA mod,Bst PK mod
Cn1cccc1C(=O)N1CCC[C@@]2(CCN(Cc3cc(C(F)(F)F)cc(C(F)(F)F)c3)C2)C1,-0.7%[11.4 µM],nt,nt
Cn1c(C(=O)Nc2ccc3c(c2)OCO3)cc2sccc21,7.94µM*,>76.9,6.37*
CC(C)CN1CCCC2(CCN(C(=O)c3csnn3)CC2)C1,2.0%[11.4 µM],nt,nt
CC(=O)NCCNc1ncnc2ccc(-c3ccccc3C)cc12,1.0%[2.29 µM],nt,nt
Cc1noc(C)c1C(=O)N1CCC2(CCCN(C(=O)Nc3ccccc3)C2)CC1,1.4%[11.4 µM],nt,nt
NC1=NC(=Nc2ccccc2)c2ccccc21,-2.7%,10.1*,>57
Cc1nn(-c2nc3ccccc3s2)c(N)c1-c1ccc(Cl)cc1,-17.0%,10.5*,7.81*
COc1ccc(-c2nnc(-c3ccc(N(C)C)cc3)o2)cc1,-4.5%,>76.9,>11.4
O=c1cnc2cnc(Oc3ccccc3)nc2n1Cc1cccs1,1.4%[11.4 µM],nt,nt
NC(=S)SCCC(=O)O,0.4%[11.4 µM],nt,nt
CCCC(=O)Nc1ccc(NC(=O)c2ccccn2)cn1,20µM*,>76.9,nt
O=C1[C@H]2[C@H]3[C@H](O)[C@H](O)C/C(=N/OCc4ccccc4)[C@H]3CC[C@@H]2C(=O)N1c1cccc(Oc2ccccc2)c1,1.8%[11.4 µM],nt,nt
CCn1c(COc2ccccc2C)nnc1SCC(=O)O,2.3%,>76.9,>57
Cc1ccc(C(=O)OCC(=O)c2ccc(Cl)s2)s1,15.8µM*,>76.9,i
COC(=O)CCC(=O)c1oc2ccc(Br)cc2c1N,12.6µM*,>76.9,nt
COc1ccc(-c2cc(-c3cc(F)ccc3O)[nH]n2)cc1OC,12.6µM*,>76.9,9.56*
O=C(Oc1ccccc1)N1CCC[C@@]2(CCN(c3ccccn3)C2)C1,0.2%[11.4 µM],nt,nt
CCN(CC)c1ccc2cc(-c3nnc(-c4ccncc4)o3)c(=O)oc2c1,-1.7%[25.5 µM],nt,>25.6
Cc1nc(Nc2nc(-c3ccccc3)cc(=O)[nH]2)nc2ccccc12,10µM*,nt,5.14*
Nc1nc(CN2CCc3ccccc3C2)nc(Nc2ccccc2)n1,0.4%,?,>57
COc1ccc(-c2ccc(=O)[nH]n2)cc1,1.9%,>76.9,>11.4
CS(=O)(=O)N1CCC2(CCCN(C(=O)Nc3cccc(F)c3)C2)CC1,0.8%[11.4 µM],nt,nt
CC1(C)Cc2c(sc3c2C2=NCCN2C=N3)CS1,1.0%[25.5 µM],nt,>25.6
COc1ccc(-c2ccc(-c3noc(-c4ccco4)n3)c(OC)n2)cc1,2.4%,7.68*,>57
Cc1ccc(-c2ccccc2NC(=O)C2C3C=CC(C3)C2C(=O)O)o1 (stereo not drawn),-3.5%[25.5 µM],nt,>25.6
SMILES,FLuc inh,GBA mod,Bst PK mod
CCN1C(=O)[C@H]2[C@H]3[C@H](O)[C@H](O)C/C(=N/O[C@@H](C)CN4CCCc5nc(C)c(C)cc54)[C@@H]3CC[C@@H]2C1=O,0.3%[11.4 µM],nt,nt
CC(C)Oc1ccc(/C(O)=C2/C(=O)C(=O)N(CCCN3CCOCC3)C2c2ccncc2)cc1 (stereo not drawn),-0.1%,nt,nt
CC1(C)[C@@H]2CC[C@@]1(CS(=O)(=O)Nc1ccccc1)C(=O)C2,2.2%[11.4 µM],nt,nt
CC(=O)Nc1ccc(S(=O)(=O)Nc2cccc(N(C)S(C)(=O)=O)c2)cc1,1.3%,>76.9,>57
Cc1c(C(=O)Nc2ccccc2)sc2nc(-c3ccccc3)cn12,-19.6%,?,i
O=C(Nc1cccc(F)c1)N1CC[C@@]2(CCCN(C(=O)c3cc(C(F)(F)F)cc(C(F)(F)F)c3)C2)C1,0.0%[11.4 µM],nt,nt
CNc1ccnc(-c2ccccc2C(F)(F)F)n1,-0.4%[2.29 µM],nt,nt
CC(C)Cn1nc(NS(=O)(=O)c2ccccc2)c2cc3ccccc3nc21,6.31µM*,>76.9,4.25*
CSC1=Nc2sc3c(c2C2=NCCN12)CCCC3,-2.7%,6.42*,i
O=c1c(-c2ccc3c(c2)OCCO3)coc2cc(O)cc(O)c12,?,>76.9,5.96*
O=C(CCCc1ccccc1)N1CCc2ccccc21,12.6µM*,nt,nt
Cc1nc(Nc2ccc3c(c2)OCCO3)c2oc3ccccc3c2n1,-4.2%,>76.9,4.32*
CCCCn1c(=N)n(CC(O)COc2ccccc2)c2ccccc21 (stereo not drawn),0.1%,?,>57
Cn1c(C(=O)NCc2ccc3c(c2)OCO3)cc2sccc21,-1.3%,>76.9,>57
CCOC(=O)c1c(C)nc2ccccn12,0.1%,>76.9,>11.4
COc1ccccc1-c1cncnc1NCc1cccs1,2.8%[2.29 µM],nt,nt
COc1c2ccoc2nc2c(OC)c(OC[C@H](O)C(C)(C)O)ccc12,-2.7%[11.4 µM],nt,nt
CC(C)CO/N=C1/C[C@@H](O)[C@@H](O)[C@@H]2[C@@H]3C(=O)N(Cc4ccc5c(c4)OCO5)C(=O)[C@H]3CC[C@@H]12,-2.2%[11.4 µM],nt,nt
O=C(c1ccccc1)n1c(=S)nc2ccccn21,1.26µM*,nt,2.25*
O=C(Nc1cnn(C23CC4CC(CC(C4)C2)C3)c1)c1cnn2cccnc12,2.51µM*,?,?
COc1ccc(OC)c(NC(=O)c2cc3sccc3n2C)c1,-26.2%,>76.9,nt
Nc1nc(CN2CCN(c3ccccc3F)CC2)nc(Nc2ccccc2)n1,1.1%,2.32*,>57
Cc1ccc2oc(-c3cccc(NC(=O)C4CCCO4)c3)nc2c1 (stereo not drawn),20µM*,>76.9,i
O=C1c2ccccc2-c2onc3ccc(NCc4ccco4)c1c23,-23.4%[25.5 µM],nt,5.26*
CN(C)[C@H]1C(=O)C(C(=O)NCN2CCCC2)=C(O)[C@]2(O)C(=O)C3=C(O)c4c(O)cccc4[C@@](C)(O)[C@H]3C[C@@H]12,-0.5%[25.5 µM],nt,nt
SMILES,FLuc inh,GBA mod,Bst PK mod
CCCCN(c1ccccc1)c1ncnc2c1cnn2C,3.1%[11.4 µM],nt,nt
O=C(Nc1scc(-c2ccccc2)c1C(=O)O)c1ccco1,-9.4%,>76.9,nt
COc1ccccc1-c1cncnc1NCc1cccc(C)c1,-0.3%[2.29 µM],nt,nt
COc1ccccc1NC(=O)CN1CCN(CC(=O)Nc2ccc(OCc3ccccc3)cc2)CC1,0.0%,10.2*,>57
COc1nc(Nc2nc3ccccc3c(=O)[nH]2)nc2ccc(C)cc12,1.7%,nt,nt
CCCC(=O)Nc1ccc(NC(=O)c2ccccc2OC)cn1,-2.4%,>76.9,>57
COC(=O)c1ccc(NC(=O)Cc2ccccc2)cc1,?,>76.9,nt
O=C1N=C(N2CCOCC2)S/C1=C1\C(=O)N(Cc2ccccc2)c2ccccc21,-17.8%,nt,nt
Cc1cc(NCCCN2CCOCC2)n2nc(C)c(-c3ccccc3)c2n1,-1.6%,nt,>57
CCOc1cccc2cc(-c3csc(NC(=O)CCC(=O)N4CCN(C)CC4)n3)c(=O)oc12,1.0%,12.4*,nt
N#CC(=C1CCCC1)c1nc(-c2ccccc2O)cs1,12.6µM*,>76.9,7.68*
NC(=O)c1ccccc1N/C=C/C(=O)c1ccccc1,3.16µM*,>76.9,2.47*
CS(=O)(=O)N1CCC2(CCCN(C(c3ccccc3)c3ccccc3)C2)CC1,-0.1%[11.4 µM],nt,nt
c1ccc(SC(Sc2ccccc2)c2ccc3c(c2)OCO3)cc1,0.9%[11.4 µM],nt,nt
CCCCCCCCCCCCCCCCCCNC(=O)OC[C@@H](COP(=O)([O-])OCC[n+]1ccsc1)OC,1.1%,nt,nt
COc1ccc(-c2ccc(-c3noc(-c4ccccc4)n3)c(OC)n2)cc1,-4.2%,4.95*,>11.4
NC[C@H]1O[C@H](n2cnc3c(N)ncnc32)C[C@@H]1O,1.7%[11.4 µM],nt,nt
CC(C)(C)c1ccc(C(=O)/C=C2\NC(=O)CS2)cc1,2.51µM*,nt,3.3*
COc1cccc(OC)c1-c1nn2c(-c3ccccc3Cl)nnc2s1,-1.0%[25.5 µM],nt,7.26*
CCn1c(/N=C/c2c[nH]c3ccccc23)nc2ccccc21,3.98µM*,?,2.69*
CCc1cc2c(nc1CC)CCN(CC/C(C)=N/OC[C@@H](C)[C@H](OCc1ccccc1)C(C)C)C2,-0.6%[11.4 µM],nt,nt
COc1nc(-c2ccccc2)ccc1-c1noc(-c2ccccc2)n1,?,>76.9,nt
c1ccc(CN2COc3c(ccc4c5c(ccc34)CN(Cc3ccccc3)CO5)C2)cc1,1.6%[11.4 µM],nt,nt
COc1cc(O)c(C(=O)/C=C\c2ccc3c(c2)OCO3)c(OC)c1,-23.3%[11.4 µM],nt,nt
CC(C)(C)N1C(=O)[C@H]2[C@H]3[C@H](O)[C@H](O)C/C(=N/OCc4ccccc4)[C@H]3CC[C@@H]2C1=O,1.5%[11.4 µM],nt,nt
